What all share (experiment): peptide microarray binding signal (635 nm), min-max normalized on array (fraction of array maximum); higher = stronger binding
Holding throughout (conditions): peptide region: H2B 17-29

The target of assay [1] is T1, HaloTag-ATRX ADD domain (163-292).
T1 chain: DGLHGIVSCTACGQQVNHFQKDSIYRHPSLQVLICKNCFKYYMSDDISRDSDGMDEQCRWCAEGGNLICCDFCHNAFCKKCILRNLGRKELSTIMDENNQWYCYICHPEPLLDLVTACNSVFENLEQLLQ
The method, then: (§1)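 Histone 13-mer peptides were synthesized as cellulose conjugates with a C-terminal 20-atom PEG linker and printed in triplicate on nitrocellulose. The sequence given is the unmodified backbone; PTMs (Kme1/2/3, Kac, Sph/Tph, Rme/Rme2a/Rme2s, Rcit) are listed in the label and the 'peptide modifications' condition. Slides were probed at 4 °C for 1 h with biotin-labelled (HQ)5-HaloTag reader fusions (ATRX-ADD, ING2-PHD) then streptavidin-Alexa647, or with rabbit histone antibodies then anti-rabbit Alexa647. The mean 635 nm signal of the triplicate spots was scaled 0-1 between the lowest and highest values on each array.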

The target of assay [2] is HaloTag-ING2 PHD (mouse Ing2 200-280). As to the method: as §1
For assay [3], the target named is anti-H3K4me3 antibody ab8580. As to the method:
as §1

In assay [4] the target is anti-H3K9me3 antibody ab8898. As to the method: as §1
Where [5] appears, read: peptide modifications: H2BK20ac H2BK27ac, binder concentration: 1:2,000 dilution.
The mark [6] stands for this setting: peptide modifications: H2BK20ac H2BK27ac, binder concentration: 1:10,000 dilution.
[7] abbreviates: peptide modifications: H2BK24ac H2BK28ac, binder concentration: 1:2,000 dilution.
[8] abbreviates: peptide modifications: H2BK24ac H2BK28ac, binder concentration: 1:10,000 dilution.
[9] abbreviates: peptide modifications: H2BK23ac H2BK24ac H2BK27ac H2BK28ac, binder concentration: 1:2,000 dilution.
The mark [10] stands for this setting: peptide modifications: H2BK23ac H2BK24ac H2BK27ac H2BK28ac, binder concentration: 1:10,000 dilution.
Where [11] appears, read: peptide modifications: H2BK24ac H2BK27ac H2BK28ac, binder concentration: 1:2,000 dilution.
Where [12] appears, read: peptide modifications: H2BK24ac H2BK27ac H2BK28ac, binder concentration: 1:10,000 dilution.
The mark [13] stands for this setting: peptide modifications: H2BK20ac H2BK24ac H2BK27ac, binder concentration: 1:2,000 dilution.
[14] abbreviates: peptide modifications: H2BK20ac H2BK24ac H2BK27ac, binder concentration: 1:10,000 dilution.

± gives the standard deviation.

B1: H2B 17-29 A V T Kac A Q K K D G Kac K R (peptide)
chain: AVTKAQKKDGKKR
For the molecule B1, the “peptide microarray binding signal” value turned out to be 0.00332 ± 9.9e-05 in assay [1] (peptide modifications: H2BK20ac H2BK27ac, binder concentration: 50 nM); 0.00976 ± 0.00025 in assay [1] (peptide modifications: H2BK20ac H2BK27ac, binder concentration: 500 nM); 0.00573 ± 0.0013 in assay [2] (peptide modifications: H2BK20ac H2BK27ac, binder concentration: 10 nM); 0.00397 ± 0.00018 in assay [2] (peptide modifications: H2BK20ac H2BK27ac, binder concentration: 100 nM); 0.00349 ± 0.00028 in assay [3] (setting [5]); 0.000856 ± 8.9e-06 in assay [3] (setting [6]). The “peptide microarray binding signal” value in assay [4] (setting [5]) stood at 0.000755 ± 1.7e-05; in assay [4] (setting [6]) it was 0.000461 ± 8.7e-06.

B2: H2B 17-29 A V T K A Q K Kac D G K Kac R (peptide)
chain: AVTKAQKKDGKKR
B2: the “peptide microarray binding signal” value in assay [1] (peptide modifications: H2BK24ac H2BK28ac, binder concentration: 50 nM) was determined as 0.00524 ± 0.00097; in assay [1] (peptide modifications: H2BK24ac H2BK28ac, binder concentration: 500 nM) it was 0.00786 ± 0.0018; in assay [2] (peptide modifications: H2BK24ac H2BK28ac, binder concentration: 10 nM), 0.00412 ± 0.00017; in assay [2] (peptide modifications: H2BK24ac H2BK28ac, binder concentration: 100 nM) it was 0.00432 ± 0.00035; in assay [3] (setting [7]) it was 0.00034 ± 3.1e-05; in assay [3] (setting [8]) it was 0.00131 ± 5.7e-05. The “peptide microarray binding signal” value came out at 0.000695 ± 4.4e-05 in assay [4] (setting [7]) and 0.000519 ± 5.6e-06 in assay [4] (setting [8]).

B3: H2B 17-29 A V T K A Q Kac Kac D G Kac Kac R (peptide)
chain: AVTKAQKKDGKKR
Turning to B3, the “peptide microarray binding signal” value came to 0.00486 ± 0.00032 in assay [1] (peptide modifications: H2BK23ac H2BK24ac H2BK27ac H2BK28ac, binder concentration: 50 nM); 0.0102 ± 0.00019 in assay [1] (peptide modifications: H2BK23ac H2BK24ac H2BK27ac H2BK28ac, binder concentration: 500 nM); 0.00722 ± 0.00059 in assay [2] (peptide modifications: H2BK23ac H2BK24ac H2BK27ac H2BK28ac, binder concentration: 10 nM); 0.0164 ± 0.00086 in assay [2] (peptide modifications: H2BK23ac H2BK24ac H2BK27ac H2BK28ac, binder concentration: 100 nM); 0.00215 ± 0.00011 in assay [3] (setting [9]); 0.00205 ± 0.00011 in assay [3] (setting [10]). Moreover, the “peptide microarray binding signal” value came to 0.00101 ± 6.9e-05 in assay [4] (setting [9]) and 0.00138 ± 1.4e-05 in assay [4] (setting [10]).

B4: H2B 17-29 A V T K A Q K Kac D G Kac Kac R (peptide)
chain: AVTKAQKKDGKKR
Regarding B4, the “peptide microarray binding signal” value in assay [1] (peptide modifications: H2BK24ac H2BK27ac H2BK28ac, binder concentration: 50 nM) came to 0.00295 ± 3.3e-05; in assay [1] (peptide modifications: H2BK24ac H2BK27ac H2BK28ac, binder concentration: 500 nM), 0.00638 ± 0.0005; in assay [2] (peptide modifications: H2BK24ac H2BK27ac H2BK28ac, binder concentration: 10 nM), 0.0037 ± 7.9e-05; in assay [2] (peptide modifications: H2BK24ac H2BK27ac H2BK28ac, binder concentration: 100 nM), 0.00716 ± 0.00073; in assay [3] (setting [11]) it was 0.000944 ± 5.4e-05; in assay [3] (setting [12]), 0.00108. Further, the results for the “peptide microarray binding signal” value in assay [4] (setting [11]) and in assay [4] (setting [12]) were 0.000634 ± 9.9e-06 and 0.00098 ± 3e-05, respectively.

B5: H2B 17-29 A V T Kac A Q K Kac D G Kac K R (peptide)
chain: AVTKAQKKDGKKR
With B5, the “peptide microarray binding signal” value in assay [1] (peptide modifications: H2BK20ac H2BK24ac H2BK27ac, binder concentration: 50 nM) is 0.00335 ± 0.0001; in assay [1] (peptide modifications: H2BK20ac H2BK24ac H2BK27ac, binder concentration: 500 nM), 0.00514 ± 0.00021; in assay [2] (peptide modifications: H2BK20ac H2BK24ac H2BK27ac, binder concentration: 10 nM) it was 0.0031 ± 0.00013; in assay [2] (peptide modifications: H2BK20ac H2BK24ac H2BK27ac, binder concentration: 100 nM), 0.00255 ± 0.00012; in assay [3] (setting [13]), 0.00289 ± 0.00021; in assay [3] (setting [14]) it was 0.00143 ± 2.4e-05. Also, the “peptide microarray binding signal” value turned out to be 0.000649 ± 5.6e-05 in assay [4] (setting [13]) and 0.0011 ± 1.1e-05 in assay [4] (setting [14]).

For the origin of these results see the supplement of paper PMC4022240.
